A number with no mark means an inactive call.
System: Meloidogyne hapla J2
Experiment: proportion of mobile M. hapla J2 relative to DMSO control (fraction of DMSO control); higher = more viable, less nematicidal, active = 0.7 or less
Conditions: 60 µM; 5 days; temperature: 20 °C
How it was run: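 Compound was pinned to 60 µM final (0.6% v/v DMSO) into 96-well wells, each holding about 25 M. hapla J2 in distilled water. Plates were sealed and shaken for 5 days at 20 °C and 200 rpm, then given 2 µL 1 M NaOH per well. Microscopic mobility scores were normalised to the mean of the plate's own DMSO wells, eight per plate, with two biological replicates averaged.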

SMILES	proportion of mobile M. hapla J2
COc1nc(C)ccc1-c1noc(-c2ccc(C(C)(C)C)cc2)n1	0.926
Cc1cc(Cl)ccc1OCc1nc(-c2ccc(F)cc2)no1	0.859
COc1ccc(-c2noc(C34CC5CC(CC(C5)C3)C4)n2)cc1	1.04
COc1ccccc1NC(=O)CSc1nnc(-c2cccc3ccccc23)o1	0.811
Cc1cc(Br)ccc1OCc1nc(-c2cccnc2)no1	1.05
O=C(NC1CCCCC1)c1ccccc1-c1nc(-c2ccc(F)cc2)no1	0.863
Cc1ccc(-c2noc(-c3ccccc3OCC(N)=O)n2)cc1	1.04
O=C(c1ccccc1-c1nc(-c2ccc(F)cc2)no1)N1CCCC1	1.06
O=C(CSc1nnc(-c2ccco2)o1)Nc1cc(Cl)ccc1Cl	1.01
Cc1cccc(-c2noc(COc3ccc(C)cc3C)n2)c1	1.09
C=C(C)COc1ccc(-c2nc(-c3cccnc3)no2)cc1	0.919
Clc1ccc(-c2nc(-c3ccncc3)no2)c(Cl)c1	0.942
Cc1ccc(C)c(OCc2nc(-c3ccccc3Cl)no2)c1	0.854
Brc1ccc(-c2noc(-c3ccco3)n2)cc1	1.01
Cc1cccc(-c2nc(-c3ccc4c(c3)OCO4)no2)c1	1.01
COc1ccc(-c2nnc(SCC(=O)Nc3ccc(Br)cc3C(C)C)o2)cc1	1
Cc1ccc(OCc2nc(-c3ccncc3)no2)c(Br)c1	0.993
Cc1ccccc1-c1nnc(SCc2ccccc2Cl)o1	0.863
